A selection: hits, their analogues and other compounds. The true share with any hit is near 4%.
CF NFkB inh: inhibitors of cystic fibrosis induced NF-kB; KKLEB NF-kB-GFP reporter, PAF-induced, GFP fluorescence overnight; 360,000 tested, 0.86% active; AID 588850; inhibition, % at 5 µM;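 active = at least 50% inhibition at 5 µM, scaled per plate between neutral and stimulator controls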;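 note: PAF is a Pseudomonas aeruginosa culture filtrate used as stimulus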
TROY NFkB inh: inhibitors of TROY-dependent NF-kB signaling; 360,000 tested, 0.98% active; inhibition, % at 10 µM; Q293 LMP1-TROYcd NF-kB luciferase reporter, 4 h; AID 1347056;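 active = compounds whose plate-normalised and pattern-corrected inhibition of the luciferase reporter signal at the single screening dose is 50% or more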
TWEAK-Fn14 inh: blocks TWEAK-Fn14 interaction in a reporter cell assay; inhibition, % at 10 µM; 360,000 tested, 2% active; TWEAK-stimulated Fn14 reporter cells, luciferase luminescence, 8 h; in the data active = inhibition above about 50%
HIF-2a block: blocks HIF-2a reporter activity; 786-0 RCC cells HIF-2a reporter, luciferase luminescence, overnight; inhibition, % at 18.8 µM; 360,000 tested, 0.72% active;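 active = inhibition of the luminescence signal of 40% or more relative to plate controls, in a single-dose primary screen at 18.75 µM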
Peg3 promoter: inhibitors of Peg3 promoter. HeLa PEG-Prom luciferase reporter, luminescence, overnight. inhibition, % at 20 µM. 360,000 tested, 1.7% active. AID 588405;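 active = inhibition of at least 50% at 20 µM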
KKLEB tox: reduces viability of KKLEB cystic fibrosis airway cells | activity change (cytotoxicity), % at 5 µM | KKLEB CF airway cells viability, ATPlite luminescence, overnight; hits give low values; cells stimulated with P. aeruginosa culture filtrate | AID 602141 | 360,000 tested, 0.36% active;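 active = corrected activity change at or below -50% at 5 µM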
Numbers stand for hits; n = inactive; x = no result shown.

SMILES	CF NFkB inh	TROY NFkB inh	TWEAK-Fn14 inh	HIF-2a block	Peg3 promoter	KKLEB tox
O=C(COc1cccc2cccnc12)N/N=C1\SCC(=O)N1CCc1ccccc1	n	n	n	n	n	n
O=C1N(c2ccccc2C(F)(F)F)OC1(Cc1ccccc1)c1ccccc1 (configuration not stated)	n	n	n	n	58	n
O=C1C(Cl)=C(N2CCOCC2)C(=O)N1c1ccccc1F	n	n	70	n	n	n
CCc1nc2ccc(C(=O)NCc3cccs3)cn2c1N(CCC(C)C)CCN(C)C	n	n	n	n	n	n
COc1ccc(/C(C)=N/NC(=O)c2nnn(-c3nonc3N)c2CN(C)c2ccccc2)cc1	n	n	n	n	n	n
CC(=O)NNc1ncnc2c1cnn2-c1ccc(C)c(Cl)c1	n	61	73	n	n	n
O=C(C[n+]1ccccc1)Nc1ccccc1Br	n	n	n	n	n	n
CN1/C(=C\C(=S)NC(=O)c2ccc([N+](=O)[O-])cc2)C(C)(C)c2ccccc21	n	n	58.2	n	n	n
Cc1ccc(CNC(=O)C2CCCC2)cc1	n	n	n	n	n	n
CC(=O)Nc1ccc(OCC(O)Cn2c3ccccc3c3ccccc32)c(C)c1 (configuration not stated)	n	n	58	n	n	n
COc1cc2ccccc2cc1C(=O)Nc1cc(C)ccn1	n	n	n	n	n	n
COc1ccc(Cl)cc1/C=C1/C(=O)ON=C1C	n	n	n	n	n	n
CCCCCCN1C[C@@H](n2cc(-c3ccc(F)cc3)nn2)[C@H](O)C[C@@H]1c1ccc(OC)cc1	n	n	n	n	61	n
Cc1c(C(=O)NC2=NCCS2)oc2ccccc12	n	n	57	n	n	n
CC(=C/c1ccccc1)/C=N/NC(=O)c1nnn(-c2nonc2N)c1CN1CCC(C)CC1	n	n	n	n	n	n
CCCOc1ccc(F)cc1-c1cc(C(=O)Nc2cc(OC)c(OC)c(OC)c2)[nH]n1	n	n	64	n	n	n
CCOc1ccc(CCNC(=O)COC(=O)CNS(=O)(=O)c2ccc(NC(C)=O)cc2)cc1OCC	n	n	n	n	n	n
CN(Cc1ccccc1F)C(=O)c1sccc1-c1ccccc1	n	n	n	n	n	n
CCCCc1c(-c2ccccc2OC)ncn1CCc1ccccc1OC	x	55	n	n	x	x
C[C@@H](NCCCn1ccc(NC(=O)OCc2ccccc2)nc1=O)c1cccc2ccccc12	n	n	n	n	71	n
CCN1C[C@@H]2[C@@H]3C(=O)N(C)C(=O)[C@@H]3[C@](C)(C(=O)OC)N2C1=NC	n	n	n	n	n	n
Cc1cc(=O)n(CC(=O)Nc2cc(Cl)ccc2C)c(C(C)C)n1	n	n	n	n	n	n
C[C@@H](CN1C2=NC[C@H](C)N2C[C@H]1Cc1ccc(O)cc1)NC(=O)CCC1CCCCC1	n	n	n	n	n	n
CCCCOc1ccc(C(=O)NCCN2CCC(n3c(=O)[nH]c4ccccc43)CC2)cc1	x	n	n	n	x	x
CC(Oc1cc2oc(=O)cc(-c3ccccc3)c2cc1Cl)C(=O)NCC1CCC(C(=O)O)CC1 (configuration not stated)	n	n	n	n	n	n
SMILES	CF NFkB inh	TROY NFkB inh	TWEAK-Fn14 inh	HIF-2a block	Peg3 promoter	KKLEB tox
N=c1oc2ccccc2cc1C(=O)Nc1cccc(F)c1	n	n	n	n	n	n
O=C(O)CCCN1C(=O)/C(=C\c2ccco2)SC1=S	n	n	n	55	n	n
Cc1ccc(-n2cc(CN3CCC(CO)(Cc4cccc(C(F)(F)F)c4)CC3)cn2)cc1	n	n	n	n	107.6	n
O=C(O)CSc1nc2sc3c(c2c(=O)n1Cc1ccccc1)CCCCC3	n	57.2	50.8	n	n	n
CCOc1cc(CNCCCN2CCOCC2)cc(Br)c1OCC(=O)Nc1cccc(C(F)(F)F)c1	n	n	n	n	68	n
COC(=O)c1cc([N+](=O)[O-])c(-n2cncn2)c([N+](=O)[O-])c1	n	n	n	n	94.4	n
Cc1nc(S/C(=C\c2ccc(OCc3ccccc3Cl)cc2)C(=O)O)n[nH]1	n	x	83	n	n	n
Cc1ccc(N=C2SC(C(=O)Nc3ccc(OC(F)(F)F)cc3)C(N)=C2C(=O)Nc2c(C)cc(C)cc2C)cc1 (configuration not stated)	72.1	n	64.2	n	n	-59.9

Bioassay records as filed in PubChem BioAssay.
